These results are taken from PubChem BioAssay (EPA / NIEHS).

Active and inactive are the calls of the source. Rule for the calls: active = hit-call score of the fitted dose curve at least 0.9, where 1 is the maximum; inactive = score below 0.9.

Experiment [1] in a line: ATG_CRE_CIS: Attagene CIS-FACTORIAL HepG2 Assay for human cAMP Responsive Element (CRE) binding protein 3 (AID 2282926). To be noted: HepG2 CRE cis-reporter, Attagene multiplexed mRNA; actives raise or lower the signal. A digest of the protocol:
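Endogenous CRE-binding activity in HepG2 is reported through a cis-regulated transfected reporter. Following a day of exposure, mRNA levels are determined by reverse transcription PCR and fluorescent fragment analysis; fits run in both directions versus DMSO.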

The target in experiment [2] is CCAAT/enhancer-binding protein beta (Homo sapiens) (UniProt P17676). As to the kind of experiment: ATG_C_EBP_CIS: Attagene CIS-FACTORIAL HepG2 Assay for human CCAAT/Enhancer Binding Protein (C/EBP) beta (AID 2282927). To be noted: HepG2 Attagene cis-factorial transcription factor reporter; actives raise or lower the signal. A digest of the protocol:
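Endogenous C/EBPb-driven reporter transcripts measured in transfected human HepG2 cells at 24 h via RT-PCR and capillary electrophoresis of labelled fragments. Activity fitted in both directions relative to DMSO baseline.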

The nature of experiment [3]: ATG_CMV_CIS: Attagene CIS-FACTORIAL HepG2 Assay for human CMV (Internal Marker) (AID 2282928).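 Note: endpoint acts as a background internal control marker rather than a target.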 To be noted: HepG2 CMV promoter reporter, transcription factor profiling; actives raise or lower the signal. A digest of the protocol:
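CMV internal-marker background readout in transiently transfected HepG2 cells bearing cis-regulated reporter units. Reporter mRNA is measured 24 h after dosing by RT-PCR and capillary electrophoresis, with bidirectional fitting against DMSO.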

Experiment [4] is described as follows: ATG_DR4_LXR_CIS: Attagene CIS-FACTORIAL HepG2 Assay for human Liver X Receptor (LXR), DR4 submotif (AID 2282929). To be noted: HepG2 Attagene DR4 cis-reporter, mRNA transcription; actives raise or lower the signal. A digest of the protocol:
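After transient transfection with multiplexed cis-promoter reporter units, HepG2 cells received test chemicals for 24 h. Reporter mRNA induction, detected by fluorescence after RT-PCR and capillary electrophoresis, was scored relative to DMSO.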

For experiment [5], the target named is Aryl hydrocarbon receptor (Homo sapiens) (UniProt P35869). The experiment is described as follows: ATG_Ahr_CIS: Attagene CIS-FACTORIAL HepG2 Assay for human Aryl Hydrocarbon Receptor (Ahr) (AID 2282930). To be noted: HepG2 AhR cis-factorial reporter transcription; actives raise or lower the signal. A digest of the protocol: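 Reporter mRNA levels, quantified by RT-PCR and fluorescent capillary electrophoresis, reflect endogenous AhR transcriptional activity in HepG2 cells carrying transfected cis-promoter reporter constructs. Readout at 24 h post-dose; gain or loss fitted against DMSO baseline.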

A short description of experiment [6]: ATG_AP_2_CIS: Attagene CIS-FACTORIAL HepG2 Assay for human Activator Protein 2 (AP-2) (AID 2282932). To be noted: HepG2 AP-2 cis-reporter, Attagene transcription factor profiling; actives raise or lower the signal. The method in brief:
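Step one: transient transfection of HepG2 with reporter transcription units. Step two: 24 h chemical exposure. Step three: RNA extraction, RT-PCR, labelled fragment analysis by capillary electrophoresis; DMSO serves as baseline.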

A short description of experiment [7]: ATG_BRE_CIS: Attagene CIS-FACTORIAL HepG2 Assay for human Bone Morphogenetic Protein (BMP) Response Element (BRE) (AID 2282933). To be noted: HepG2 BMP response element reporter, Attagene transcription factor profiling; actives raise or lower the signal. A digest of the protocol: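 After a 24 h chemical treatment, transiently transfected HepG2 cells were lysed for RNA; reporter transcripts were quantified by fluorescent RT-PCR and capillary electrophoresis, normalised to DMSO.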

Experiment [8] deals with Retinoic acid receptor alpha (Homo sapiens) (UniProt P10276). As to the kind of experiment: ATG_DR5_RAR_CIS: Attagene CIS-FACTORIAL HepG2 Assay for human Retinoic Acid Receptor Alpha (RARE), DR5 submotif (AID 2282934). To be noted: HepG2 Attagene cis-factorial RARE DR5 reporter, mRNA; actives raise or lower the signal. The method in brief:
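Reporter transcripts from a DR5-regulated unit, measured via RT-PCR plus capillary electrophoresis, reflect endogenous RAR activity in transiently transfected human HepG2 liver cells. Exposure lasted 24 h; gain or loss of signal scored against DMSO.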

Experiment [9] has as its target Transcription factor E2F1 (Homo sapiens) (UniProt Q01094). The experiment is described as follows: ATG_E2F_CIS: Attagene CIS-FACTORIAL HepG2 Assay for human E2F Transcription Factor 1 (AID 2282935). To be noted: HepG2 Attagene cis-reporter, E2F reporter RNA transcripts; actives raise or lower the signal. The method in brief: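 Total RNA from 24 h-treated, reporter-transfected HepG2 cells undergoes DNase I treatment, oligo(dT) reverse transcription, PCR and 6-FAM primer extension before capillary electrophoresis.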

Experiment [10] in a line: ATG_E_Box_CIS: Attagene CIS-FACTORIAL HepG2 Assay for human Enhancer Box (E-box) (AID 2282936). To be noted: HepG2 E-box cis-reporter transcription, actives raise or lower the signal. A digest of the protocol: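 DMSO served as negative control and baseline for bidirectional fitting. Human hepatoma HepG2 cells, transiently transfected with cis-reporter constructs, were dosed 24 h; reporter mRNA read by RT-PCR and capillary electrophoresis.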

The nature of experiment [11]: ATG_AP_1_CIS: Attagene CIS-FACTORIAL HepG2 Assay for human Activator Protein 1 (AP-1) (AID 2282931). To be noted: HepG2 Attagene cis-factorial AP-1 reporter mRNA; actives raise or lower the signal. The method in brief:
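After 24 h incubation with test chemical, RNA from transfected HepG2 cells was reverse-transcribed, amplified, fluorescently labelled and digested before capillary electrophoresis. Reporters were driven by cis-regulatory promoters; activity fitted bidirectionally versus DMSO.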

Chain of Aryl hydrocarbon receptor (Homo sapiens) (P35869 whole entry, looked up): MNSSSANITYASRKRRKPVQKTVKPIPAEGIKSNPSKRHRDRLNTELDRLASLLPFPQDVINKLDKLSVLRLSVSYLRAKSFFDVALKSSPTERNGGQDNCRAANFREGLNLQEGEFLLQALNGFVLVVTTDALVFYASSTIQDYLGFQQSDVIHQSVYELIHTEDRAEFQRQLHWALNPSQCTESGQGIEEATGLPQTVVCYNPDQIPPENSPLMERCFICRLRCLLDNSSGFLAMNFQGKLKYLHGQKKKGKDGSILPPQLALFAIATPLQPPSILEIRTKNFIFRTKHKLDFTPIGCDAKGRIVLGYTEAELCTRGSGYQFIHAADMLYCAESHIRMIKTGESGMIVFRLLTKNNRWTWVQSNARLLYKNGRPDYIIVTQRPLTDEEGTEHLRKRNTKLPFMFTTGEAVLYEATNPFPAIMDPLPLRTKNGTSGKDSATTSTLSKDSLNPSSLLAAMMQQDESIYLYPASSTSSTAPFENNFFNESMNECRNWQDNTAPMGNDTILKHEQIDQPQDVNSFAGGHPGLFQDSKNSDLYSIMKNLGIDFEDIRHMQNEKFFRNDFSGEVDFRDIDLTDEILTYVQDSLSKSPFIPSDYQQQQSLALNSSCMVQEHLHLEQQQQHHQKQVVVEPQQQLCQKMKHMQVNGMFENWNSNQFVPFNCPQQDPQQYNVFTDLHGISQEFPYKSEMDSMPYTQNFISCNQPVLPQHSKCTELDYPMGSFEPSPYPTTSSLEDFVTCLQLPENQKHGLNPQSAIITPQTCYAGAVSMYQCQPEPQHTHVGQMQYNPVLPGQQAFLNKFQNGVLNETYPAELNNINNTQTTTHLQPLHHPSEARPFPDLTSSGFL
Chain of Retinoic acid receptor alpha (Homo sapiens) (P10276 whole entry, looked up): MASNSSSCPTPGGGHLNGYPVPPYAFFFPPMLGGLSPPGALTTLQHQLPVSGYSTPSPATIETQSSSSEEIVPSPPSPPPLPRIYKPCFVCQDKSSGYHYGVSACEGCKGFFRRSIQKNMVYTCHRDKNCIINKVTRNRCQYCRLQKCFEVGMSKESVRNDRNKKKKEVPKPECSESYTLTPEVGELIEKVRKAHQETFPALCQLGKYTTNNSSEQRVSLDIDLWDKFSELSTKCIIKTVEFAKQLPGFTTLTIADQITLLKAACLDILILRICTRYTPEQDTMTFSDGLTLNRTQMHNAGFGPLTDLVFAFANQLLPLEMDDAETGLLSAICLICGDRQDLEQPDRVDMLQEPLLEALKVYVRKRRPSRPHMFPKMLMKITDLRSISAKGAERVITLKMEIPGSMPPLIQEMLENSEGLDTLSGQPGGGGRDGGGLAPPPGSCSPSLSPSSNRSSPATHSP
Chain of Transcription factor E2F1 (Homo sapiens) (Q01094 whole entry, looked up): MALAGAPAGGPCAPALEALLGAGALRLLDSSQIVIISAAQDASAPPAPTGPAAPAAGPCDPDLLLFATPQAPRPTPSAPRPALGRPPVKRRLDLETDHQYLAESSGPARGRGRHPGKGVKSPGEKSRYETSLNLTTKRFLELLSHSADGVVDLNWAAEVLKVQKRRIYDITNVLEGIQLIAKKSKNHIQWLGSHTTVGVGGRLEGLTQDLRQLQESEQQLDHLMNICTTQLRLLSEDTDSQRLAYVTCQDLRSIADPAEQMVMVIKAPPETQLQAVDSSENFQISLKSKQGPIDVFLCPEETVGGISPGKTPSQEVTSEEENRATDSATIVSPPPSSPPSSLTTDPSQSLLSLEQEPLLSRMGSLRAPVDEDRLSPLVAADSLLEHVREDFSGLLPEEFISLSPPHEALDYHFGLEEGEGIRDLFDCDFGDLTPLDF
Chain of CCAAT/enhancer-binding protein beta (Homo sapiens) (P17676 whole entry, looked up, the tested form may be a part): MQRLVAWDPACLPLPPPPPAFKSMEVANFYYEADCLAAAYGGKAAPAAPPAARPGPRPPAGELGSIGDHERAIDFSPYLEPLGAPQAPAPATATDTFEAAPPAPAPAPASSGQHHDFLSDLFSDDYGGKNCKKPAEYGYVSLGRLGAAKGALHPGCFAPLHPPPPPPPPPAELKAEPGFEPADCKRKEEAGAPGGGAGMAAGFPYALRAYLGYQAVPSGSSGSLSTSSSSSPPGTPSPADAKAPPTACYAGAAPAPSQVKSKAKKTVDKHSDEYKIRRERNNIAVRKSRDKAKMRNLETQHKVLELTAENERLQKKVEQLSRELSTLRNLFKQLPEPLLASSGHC

Take `CCC[N+](CCC)(CCC)CCC`: the compound was called inactive in [1], in experiment [2], in experiment [3], in [4], in experiment [5] and in experiment [6]. Also, the compound was classed as inactive in [7], in experiment [8], in experiment [9] and in experiment [10].
Take `CCOC(=O)CC(=O)CCl`: the AC50 (commonly the midpoint of the concentration-response curve, whichever way the signal moves) in experiment [1] was 176 µM (active); in experiment [2] it was 183 µM (active); in [3] it was 65.7 µM (active); in [11], 75.2 µM (active); in experiment [6], 44 µM (active); in [10], 128 µM (active). Further, the call in experiment [5], in [7], in [8] and in [9] was inactive.
Regarding `C[CH2][Hg][S]c1ccccc1C(=O)O`, the concentration at half-maximal activity (AC50) in [1] is 2.94 µM (active); in experiment [2], 2.23 µM (active); in [6], 4.81 µM (active); in experiment [10], 6.19 µM (active). For the same compound, the result in experiment [3], in [5], in experiment [11] and in experiment [7] was inactive.
In the case of `CCOC(=O)Cc1ccccc1`, the compound was called inactive in [1], in experiment [2], in [3], in experiment [5], in [11] and in [6]. The result in [7], in [8] and in experiment [10] was inactive.
For `Nc1nc(N)nc(Cl)n1`, the outcome in experiment [1], in [2], in experiment [3], in experiment [4], in experiment [5] and in experiment [7] was inactive. Further, the compound was called inactive in experiment [8], in experiment [9] and in [10].
With `COc1ccc(N)cc1`, the result in experiment [1], in experiment [2], in [3], in experiment [4], in experiment [5] and in experiment [6] was inactive. Also, the result in experiment [7], in experiment [9] and in experiment [10] was inactive.
As to `c1ccc2sc(SNC3CCCCC3)nc2c1`, the result in experiment [1], in [2], in experiment [3], in experiment [4], in experiment [7] and in experiment [8] was inactive. In addition, the outcome in experiment [9] and in experiment [10] was inactive. Besides, the AC50 in experiment [5] is 4.84 µM (active).
On to `C=C(C)C(=O)OCCCCOC(=O)C(=C)C`, for which the result in experiment [1], in experiment [2], in experiment [3], in experiment [5], in experiment [11] and in experiment [6] was inactive. The compound was classed as inactive in experiment [7], in experiment [8], in experiment [9] and in experiment [10].
As to `Cc1cccc(N=Nc2ccc(N(C)C)cc2)c1`, the compound was classed as inactive in [1], in [2], in [3], in experiment [4], in [6] and in [7]. Besides, in experiment [10], the result was inactive. For the same compound, the AC50 in experiment [5] is 8.37 µM (active).
In the case of `CCC(C)(C#N)N=NC(C)(C#N)CC` (configuration not stated), the compound was called inactive in experiment [1], in experiment [2], in [3], in [4], in experiment [5] and in experiment [6]. Further, the compound was classed as inactive in experiment [7], in [8], in experiment [9] and in experiment [10].
For the compound `C=CCCl`, the result in experiment [1], in [2], in [3], in experiment [5], in experiment [11] and in experiment [6] was inactive. For the same compound, the call in experiment [7], in experiment [8], in experiment [9] and in experiment [10] was inactive.
For the compound `C=C(C)[C@@H]1CC=C(C=O)CC1`, the result in [1], in experiment [2], in experiment [3], in [4], in experiment [6] and in experiment [7] was inactive. Further, the outcome in experiment [8] and in [10] was inactive. In addition, the AC50 in experiment [11] is 100 µM (active).
Turning to `CNC(=O)O/N=C/C(C)(C)S(C)(=O)=O`, the call in experiment [1], in experiment [2], in experiment [3], in [5], in [11] and in [6] was inactive. The compound was classed as inactive in experiment [7], in experiment [8], in [9] and in [10].
On to `OC(c1ccc(Cl)cc1)(c1ccc(Cl)cc1)c1cccnc1`, for which the compound was classed as inactive in experiment [1], in experiment [3], in experiment [5], in experiment [7], in experiment [8] and in experiment [9]. Further, the result in experiment [10] was inactive. The AC50 in experiment [2] and in [4] was 11.1 µM (active) each time.
Consider `C#C[C@]1(O)CC[C@H]2[C@@H]3CCC4=CC(=O)CC[C@]4(C)[C@H]3CC[C@@]21C`, for which the result in [1], in [2], in experiment [3], in experiment [4], in [5] and in experiment [6] was inactive. The result in [7], in [8], in experiment [9] and in [10] was inactive.
In the case of `N#CCC#N`, the call in experiment [1], in experiment [2], in [3], in experiment [5], in experiment [11] and in experiment [6] was inactive. Further, the result in [7], in experiment [9] and in [10] was inactive.
Regarding `CCCCCCCCBr`, the compound was classed as inactive in [1], in experiment [2], in [3], in [5], in [11] and in experiment [7]. Moreover, the result in experiment [8], in experiment [9] and in experiment [10] was inactive.
With `Nc1c(Oc2ccccc2)cc(O)c2c1C(=O)c1ccccc1C2=O`, the compound was called inactive in experiment [1], in experiment [2], in experiment [3], in experiment [4], in experiment [6] and in experiment [8]. The result in experiment [9] and in experiment [10] was inactive. The figures for the AC50 in [5] and in experiment [7] were 1.71 µM (active) and 13.2 µM (active), respectively.
With `O=S1OC[C@@H]2[C@H](CO1)[C@]1(Cl)C(Cl)=C(Cl)[C@@]2(Cl)C1(Cl)Cl` (some centres not stated), the compound was called inactive in experiment [1], in experiment [2], in [5], in [6], in experiment [7] and in experiment [9]. Also, the result in experiment [10] was inactive. The AC50 in [3] and in [11] was 100 µM (active) in each case.
